HT1080 IDH1KD tx = HT-1080 IDH1 knockdown cell toxicity (counter line); 360,000 compounds, 2% hits; HT-1080 IDH1 knockdown viability, ATP luminescence, 48 h; AID 686971; Potency, µM (titrated, usually from 46.1 µM), actives largely listed as cytotoxic
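IDH1KD HT-1080 cells, 750/well, RPMI + 5% FBS; compound pinned after 2 h settling; 48 h, 37 °C; CellTiter-Glo luminescence; % activity normalised to DMSO and no-cell wells; curves fitted, classed by r2 and efficacy.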
HT1080NT lethal = kills 2HG-producing HT-1080-NT fibrosarcoma cells; 360,000 compounds, 1.6% hits; HT-1080-NT fibrosarcoma viability, CellTiter-Glo ATP luminescence, 48 h; AID 686970; Potency, µM (titrated, usually from 46.1 µM), hits mostly cytotoxic;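 note: NT is the 2HG producing partner of a matched IDH1 knockdown line; nearly all actives have a fitted effect of over 55% in size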
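Compounds were tested in concentration-response format on HT-1080-NT cells for 48 hours at 37 degrees C. Cell viability came from CellTiter-Glo luminescence; curves were classified by r2, response magnitude and activity.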
DT40 TDP1 CPT = growth inhibition of DT40 Tdp1-/-;hTDP1 cells with camptothecin (screen for TDP1 inhibitors). Potency, µM (highest dose often 46.2 µM), hits mostly inhibitors. 420,000 compounds, 12% hits. chicken DT40 Tdp1-/-;hTDP1 cells + 20 nM CPT, ATP luminescence, 48 h. AID 686979; note: nearly all actives have a fitted effect of over 55% in size
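Chicken DT40 Tdp1-/- cells complemented with human TDP1, 400 cells/well, exposed to compounds plus 20 nM camptothecin for at least 48 h at 37 C; viability read as ATP content by CellTiter-Glo luminescence.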
IL-1B inflam inh = inhibitors of inflammasome signaling (IL-1 beta secretion). AID 743279. 360,000 compounds, 4.7% hits. activity change, % at 57.5 µM. THP-1 LPS/ATP IL-1B secretion, AlphaLISA, 16 h; hits give low values; in the data active = activity change below about -50%; inconclusive = mostly about -30% to -49%
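THP-1 cells pretreated 1 hr with compounds (up to 57.5 uM final), then stimulated with LPS (250 ng/mL final) plus ATP (1.25 mM final); secreted IL-1B measured by AlphaLISA after 16 hr, decreased signal indicating inhibition.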
TDP1 cell noCPT = qHTS for Inhibitors of human tyrosyl-DNA phosphodiesterase 1 (TDP1): qHTS in cells in absence of CPT | DT40 Tdp1-/- hTDP1 cells, no CPT, ATP luminescence, 48 h | 420,000 compounds, 15% hits | Potency, µM (highest dose often 46.2 µM), hits mostly inhibitors | AID 686978, 2013; note: nearly all actives have a fitted effect of over 55% in size
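Stably hTDP1-transfected Tdp1-null chicken DT40 cells were treated with library compounds minus camptothecin and grown for at least 48 hr at 37 °C, after which cellular ATP was quantified by luminescence.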
Numbers stand for hits; - = inactive; ? = inconclusive; . = no result given; ! = not confirmed by another sample. Compounds with a hit are over-represented: about 19% of the library has one in this group of screens. Unless noted, calls come from the whole dose curve; as a rule, active = well fitted curve in the direction sought with a large enough effect; inconclusive = small, poorly fitted or top-dose-only effect, or another doubt; inactive = no such curve, though single readings can be large; an effect the other way counts as inactive or inconclusive.

SMILES | HT1080 IDH1KD tx | HT1080NT lethal | DT40 TDP1 CPT | IL-1B inflam inh | TDP1 cell noCPT
COc1ccc(CCN2C(=O)C(Oc3ccccc3C)C2c2ccc3c(c2)OCO3)cc1 (stereo unspecified) | - | - | 14.6µM | ? | 16.4µM
COc1ccc(S(=O)(=O)N2CCOCC2)cc1NC(=O)c1ccc(S(=O)(=O)N(C)c2ccccc2OC)cc1 | - | - | ? | - | ?
Cc1nc(C)c(C(=O)N2CCCC(C(=O)c3cc(F)ccc3F)C2)s1 (stereo unspecified) | - | - | - | - | ?
CN(C)CC/C=C1/c2ccc(F)cc2Sc2ccc(Cl)cc21 | 18.4µM | 20.6µM | ? | -84.7 | 16.4µM
COCC1CCCN(Cc2cn(Cc3ccccc3)nc2-c2cc3ccccc3o2)C1 (stereo unspecified) | 16µM | ? | 26µM | -76 | ?
Oc1ccc(Nc2nc(NCC3CCCO3)c3ccccc3n2)cc1 (stereo unspecified) | ? | 21µM | 23µM | -96 | 16µM
O=C(O)CC1c2ccccc2CCN1C(=O)Nc1cc(Cl)ccc1Cl (stereo unspecified) | . | . | 21µM | . | 21µM
COc1cccc(NC(=O)Cn2cnc3c(nc4n3CCCCC4)c2=O)c1 | . | . | - | . | -
COc1cccc(COc2cc3ccccc3nc2C)c1 | - | - | 10µM | - | 9.2µM
CCOCCCNC(=O)c1cc(=O)[nH]c2ccc(S(=O)(=O)N3CCCC3)cc12 | . | . | - | . | -
CC[n+]1c(/C=C/C=C/N(C(C)=O)c2ccccc2)sc2cc(OC)ccc21 | ? | ? | 3.26µM | -117.4 | 2.59µM
COc1ccc(OC)c(S(=O)(=O)Nc2cc3c(cc2N2CCCC2)n(C)c(=O)c(=O)n3C)c1 | - | - | 21µM | - | 23µM
Cc1ccc(Cl)cc1NS(=O)(=O)c1ccc(N2CCCCS2(=O)=O)cc1 | . | . | ? | . | 12µM
CCc1nc2ccc(C(=O)Nc3cccc(OCC(=O)N(C)C)c3)cn2c1N(C)Cc1cc2ccccc2s1 | ? | ? | 16µM | - | 16µM
COCCn1nnnc1C(c1cc2ccc(C)cc2[nH]c1=O)N(Cc1ccco1)Cc1cccs1 (stereo unspecified) | ? | ? | - | - | -
O=C(c1ccc(Cl)cc1)N1CCC(c2nc3ccccc3o2)CC1 | . | . | ? | . | 15µM
COC(=O)c1cccc(NC(=O)CSc2nnc(C)n2Cc2ccccc2)c1 | - | - | - | - | -
CN(C(=O)c1cccc(NC(=O)Cc2ccc([N+](=O)[O-])cc2)c1)C1CCCCC1 | - | - | 20.6µM | - | 14.6µM
COc1cc(OC)cc(-c2cc3nc(C)c(CCC(=O)NCCc4cccc(C)c4)c(C)n3n2)c1 | . | . | 16µM | . | ?
COc1ccc(C)cc1NC(=O)Cc1c(C(=O)O)n(C)c2ccccc12 | - | - | - | - | -
CC(C)NC(=O)C1(C)CCN1Cc1ccc(Cl)cc1 (stereo unspecified) | - | - | ? | - | ?
NCC/C=C1/c2ccccc2CSc2ccccc21 | ? | 14.1µM | 25.1µM | - | 35.5µM
Cc1cc(NC(=O)CCc2ccccc2)c([N+](=O)[O-])cc1C | - | - | - | - | -
O=C(NNc1ncnc2ccccc12)c1cccc(Cl)c1 | - | - | ? | - | -
O=C(COC(=O)C1CC1)NC(=O)c1ccccc1 | - | - | ? | - | -
SMILES | HT1080 IDH1KD tx | HT1080NT lethal | DT40 TDP1 CPT | IL-1B inflam inh | TDP1 cell noCPT
COC(=O)c1cc(N/C(N)=N/c2nc(C)cc(C)n2)cc(C(=O)OC)c1 | - | - | ? | - | ?
Cc1ccc2nc(/C(C#N)=C\c3ccc(N4CCCCC4)c([N+](=O)[O-])c3)[nH]c2c1 | ? | ? | 20.6µM | ? | 10.3µM
C=CCN1C=C2C(=O)C(C)(OC(=O)c3cnc4ccccc4n3)C(=O)C=C2C=C1/C=C/COC (stereo unspecified) | - | - | ? | - | 16µM
CN(C)CC(C)(C)CNS(=O)(=O)c1ccc(Cl)c(Cl)c1 | 16µM! | - | - | -54! | 2.3µM!
O=c1c(O)c(-c2cc(O)c(O)c(O)c2)oc2cc(O)cc(O)c12 | - | - | 11µM! | - | 18µM
Clc1ccccc1-c1cc2nc(NCc3ccco3)ccn2n1 | - | - | ? | ? | ?
O=C(NC1CC1)c1cccc(Nc2ccc(-c3ccc4c(c3)OCCO4)nn2)c1 | ? | ? | 21µM | - | 12µM
Fc1ccc(-c2nc3c4ccccc4ccn3c2CC2CCCCC2)cc1 | - | - | 15µM | - | 21µM
Cc1cccc(Nc2ncnc(N)n2)c1 | ? | - | - | - | -

Assay outcomes deposited in PubChem BioAssay by National Center for Advancing Translational Sciences (NCATS).
